Results as given in PubChem BioAssay (Tox21).
Where “and” joins values, the source holds several entries; their conditions need not be identical. Identical values can stand only once. Inconclusive results are not listed. Entries that show only a call come without a potency. Some compounds were tested as several samples or in several runs, with calls that do not always agree. Calls of active or inactive are those of the source. The call rests on the fitted dose curve; in most records, active means well fitted curve in the direction sought with a large enough effect in the repeat runs; inconclusive means weak or mixed curves; inactive means no such curve, though single readings can be large; an effect the other way counts as inactive or inconclusive.

Test: qHTS assay to identify small molecule agonists of the sonic hedgehog signaling (Shh) pathway - cell viability counter screen (AID 1259366); further: nearly all actives have a fitted effect of over 50% in size
Conditions: NIH/3T3 Gli1-Luc viability, CellTiter-Fluor, 24 h; series mostly up to 92.4 µM; viability change, negative = cytotoxic: at the top concentration
How it was run: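 NIH/3T3-derived Gli1-Luc reporter cells, 2,000 per well, received compound after 4 h and were treated about 23 h at 37C. Viability measured in the same wells by CellTiter-Fluor fluorescence after 1 h.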
Potency means the concentration at half of the fitted maximal effect.

Which Potency does the source give for `CC1=C(/C=C/C(C)=C/C=C/C(C)=C/CO)C(C)(C)CCC1` here?
Its Potency is “inactive”.

For `NCc1cccc(CN)c1`, which Potency is on record?
The Potency was “inactive”.

For `OCC1CCCO1` (stereo not given), which Potency is on record?
Its Potency is “inactive”.

With `CCCCC(CC)C(=O)OCCOCCOCCOC(=O)C(CC)CCCC` (stereo not given) as the molecule, how does the Potency read?
The Potency was “inactive”.

Which Potency does the source give for `O=S(=O)(O)CCS` here?
The Potency was “inactive”.

Which Potency does the source give for `Oc1ccc2ccccc2c1` here?
Its Potency is “inactive”.

With `ClC1=C(Cl)C(Cl)(Cl)C(Cl)=C1Cl` as the molecule, how does the Potency read?
Its Potency is “inactive”.

With `O=C(c1ccc(O)cc1)c1ccc(O)cc1O` as the molecule, how does the “viability change, negative = cytotoxic” value read?
The value was -7.48% (inactive).

For `COCC(C)O` (stereo not given), which Potency is on record?
The Potency was “inactive”.

Which “viability change, negative = cytotoxic” value does the source give for `CC(C)NCC(O)COc1cccc2ccccc12` (stereo not given) here?
The value was -19.1% (inactive).

For `CCCCCCOC(C)=O`, which Potency is on record?
The Potency was “inactive”.

With `CC(C)n1c(/C=C/[C@@H](O)C[C@@H](O)CC(=O)O)c(-c2ccc(F)cc2)c2ccccc21` as the molecule, how does the Potency read?
The Potency was “inactive”.

With `c1ccc2ccccc2c1` as the molecule, how does the Potency read?
Its Potency is “inactive”.

With `CC(C)(C)C1CCC(O)CC1` (stereo not given) as the molecule, how does the Potency read?
Its Potency is “inactive”.

With `CCCCCCCCC` as the molecule, how does the Potency read?
Its Potency is “inactive”.

Which Potency does the source give for `C=C(C)C(=O)OCCCCCC` here?
Its Potency is “inactive”.

With `Cc1cc(O)c2c(c1)C(=O)c1cc(O)cc(O)c1C2=O` as the molecule, how does the “viability change, negative = cytotoxic” value read?
The value was -8.25% [at 42.5 µM] (inactive).

For `Nc1c(S(=O)(=O)O)cc(Br)c2c1C(=O)c1ccccc1C2=O`, which Potency is on record?
Its Potency is “inactive and 30.6 µM (active)”.

For `C=C(C)C(=O)OCC(CC)(COC(=O)C(=C)C)COC(=O)C(=C)C`, which Potency is on record?
The Potency was “inactive”.

With `Nc1cc(-c2ccncc2)c[nH]c1=O` as the molecule, how does the Potency read?
The Potency was “inactive”.

With `CCCCC(CC)COC(=O)CCCCCCCC(=O)OCC(CC)CCCC` (stereo not given) as the molecule, how does the Potency read?
Its Potency is “inactive”.

Which Potency does the source give for `CN(C)c1ccc(C(=N)c2ccc(N(C)C)cc2)cc1` here?
The Potency was 48 µM (active).

With `CCCCCCC(C)(C)S` as the molecule, how does the Potency read?
Its Potency is “inactive”.

Which Potency does the source give for `CCOC(=O)C1OC1c1ccccc1` (stereo not given) here?
The Potency was “inactive”.

With `Clc1ccc(Cl)c(Cl)c1Cl` as the molecule, how does the Potency read?
The Potency was “inactive”.

For `CNC[C@H](O)[C@@H](O)[C@H](O)[C@H](O)CO`, which Potency is on record?
The Potency was “inactive”.

For `C=C(C)C(=O)OCCC[Si](OC)(OC)OC`, which Potency is on record?
Its Potency is “inactive”.

With `CCCCC(CC)COC(=O)/C=C\C(=O)OCC(CC)CCCC` (stereo not given) as the molecule, how does the Potency read?
Its Potency is “inactive”.

Test: qHTS assay to identify small molecule antagonists of the sonic hedgehog signaling (Shh) pathway - cell viability counter screen (AID 1259367); further: nearly all actives have a fitted effect of over 55% in size
Conditions: NIH/3T3 Gli1-Luc viability, CellTiter-Fluor, 24 h; series mostly up to 92.4 µM; viability change, negative = cytotoxic: at the top concentration
How it was run: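 NIH/3T3-derived Gli1-Luc reporter cells, 2,000/well, plated 4 hr before compound addition, then stimulated with conditioned medium for 24 hr at 37C. Viability measured in the same wells by CellTiter-Fluor fluorescence, reagent added at 23 hr for 1 hr.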

For `CC1=C(/C=C/C(C)=C/C=C/C(C)=C/CO)C(C)(C)CCC1`, which Potency is on record?
The Potency was “inactive”.

For `NCc1cccc(CN)c1`, which Potency is on record?
The Potency was “inactive”.

For `CN(C)c1cccc(O)c1`, which Potency is on record?
Its Potency is “inactive”.

For `OCC1CCCO1` (stereo not given), which Potency is on record?
Its Potency is “inactive”.

With `CCCCC(CC)C(=O)OCCOCCOCCOC(=O)C(CC)CCCC` (stereo not given) as the molecule, how does the Potency read?
The Potency was “inactive”.

For `O=S(=O)(O)CCS`, which Potency is on record?
Its Potency is “inactive”.

Which “viability change, negative = cytotoxic” value does the source give for `Oc1ccc2ccccc2c1` here?
Its value is 1.45% (inactive).

For `Cc1ccc(C(=O)O)o1`, which Potency is on record?
Its Potency is “inactive”.

With `ClC1=C(Cl)C(Cl)(Cl)C(Cl)=C1Cl` as the molecule, how does the Potency read?
Its Potency is “inactive”.

Which Potency does the source give for `OC[C@@H](O)[C@H](O)[C@H](O)[C@@H](O)CO` here?
The Potency was “inactive”.

For `CCOC(=O)/C=C\C(=O)OCC`, which Potency is on record?
The Potency was “inactive”.

With `CC1=CC[C@H]2C[C@@H]1C2(C)C` as the molecule, how does the Potency read?
Its Potency is “inactive”.

With `O=C(c1ccc(O)cc1)c1ccc(O)cc1O` as the molecule, how does the “viability change, negative = cytotoxic” value read?
The value was -16.2% (inactive).

For `CCc1ccccc1O`, which Potency is on record?
The Potency was “inactive”.

For `COCC(C)O` (stereo not given), which Potency is on record?
The Potency was “inactive”.

Which Potency does the source give for `CC(C)NCC(O)COc1cccc2ccccc12` (stereo not given) here?
The Potency was “inactive”.

For `CCCCCCOC(C)=O`, which Potency is on record?
Its Potency is “inactive”.

Which Potency does the source give for `CC(C)n1c(/C=C/[C@@H](O)C[C@@H](O)CC(=O)O)c(-c2ccc(F)cc2)c2ccccc21` here?
The Potency was “inactive”.

Which Potency does the source give for `c1ccc2ccccc2c1` here?
The Potency was “inactive”.

With `CC(C)(C)C1CCC(O)CC1` (stereo not given) as the molecule, how does the Potency read?
The Potency was “inactive”.

For `Cn1c([N+](=O)[O-])cnc1COC(N)=O`, which Potency is on record?
The Potency was “inactive”.

Which Potency does the source give for `CCCCCCCCC` here?
Its Potency is “inactive”.

With `Cc1ccc(N)c(S(=O)(=O)O)c1` as the molecule, how does the Potency read?
The Potency was “inactive”.

For `C=C(C)C(=O)OCCCCCC`, which Potency is on record?
The Potency was “inactive”.

With `Oc1c(Cl)cc(Cl)c(Cl)c1Cl` as the molecule, how does the Potency read?
Its Potency is “inactive”.

Which Potency does the source give for `Cc1cc(O)c2c(c1)C(=O)c1cc(O)cc(O)c1C2=O` here?
The Potency was “inactive and 54.5 µM (active)”.

With `Nc1c(S(=O)(=O)O)cc(Br)c2c1C(=O)c1ccccc1C2=O` as the molecule, how does the Potency read?
The Potency was “inactive and 27.3 µM (active)”.

With `C=C(C)C(=O)OCC(CC)(COC(=O)C(=C)C)COC(=O)C(=C)C` as the molecule, how does the Potency read?
Its Potency is “inactive”.

With `Nc1cc(-c2ccncc2)c[nH]c1=O` as the molecule, how does the Potency read?
The Potency was “inactive”.

With `CCCCC(CC)COC(=O)CCCCCCCC(=O)OCC(CC)CCCC` (stereo not given) as the molecule, how does the Potency read?
The Potency was “inactive”.

Which Potency does the source give for `CN(C)c1ccc(C(=N)c2ccc(N(C)C)cc2)cc1` here?
The Potency was 48 µM (active) and 23.4 µM (active).

With `CCCCCCC(C)(C)S` as the molecule, how does the Potency read?
The Potency was “inactive”.

With `CCOC(=O)C1OC1c1ccccc1` (stereo not given) as the molecule, how does the Potency read?
Its Potency is “inactive”.

With `Clc1ccc(Cl)c(Cl)c1Cl` as the molecule, how does the Potency read?
Its Potency is “inactive”.

With `CNC[C@H](O)[C@@H](O)[C@H](O)[C@H](O)CO` as the molecule, how does the Potency read?
Its Potency is “inactive”.

Which Potency does the source give for `C=C(C)C(=O)OCCC[Si](OC)(OC)OC` here?
Its Potency is “inactive”.

With `CCCCC(CC)COC(=O)/C=C\C(=O)OCC(CC)CCCC` (stereo not given) as the molecule, how does the Potency read?
Its Potency is “inactive”.
